Assay results from PMC4336329 (PLoS ONE, 2015).
About 14,000 (4.5%) of roughly 310,000 compounds showed an effect of 50% or more. Effects have a minus sign here. The list comes from a sample in which strong results are over-represented; it also holds similar structures and randomly drawn compounds.

What follows are molecules tested against human ether-à-go-go-related gene (hERG) potassium channel (human, UniProt Q12809) (assay: primary screen, population patch clamp on CHO cells stably expressing hERG; higher = less effect of the substance).
Sequence of human ether-à-go-go-related gene (hERG) potassium channel (Q12809 whole entry, looked up): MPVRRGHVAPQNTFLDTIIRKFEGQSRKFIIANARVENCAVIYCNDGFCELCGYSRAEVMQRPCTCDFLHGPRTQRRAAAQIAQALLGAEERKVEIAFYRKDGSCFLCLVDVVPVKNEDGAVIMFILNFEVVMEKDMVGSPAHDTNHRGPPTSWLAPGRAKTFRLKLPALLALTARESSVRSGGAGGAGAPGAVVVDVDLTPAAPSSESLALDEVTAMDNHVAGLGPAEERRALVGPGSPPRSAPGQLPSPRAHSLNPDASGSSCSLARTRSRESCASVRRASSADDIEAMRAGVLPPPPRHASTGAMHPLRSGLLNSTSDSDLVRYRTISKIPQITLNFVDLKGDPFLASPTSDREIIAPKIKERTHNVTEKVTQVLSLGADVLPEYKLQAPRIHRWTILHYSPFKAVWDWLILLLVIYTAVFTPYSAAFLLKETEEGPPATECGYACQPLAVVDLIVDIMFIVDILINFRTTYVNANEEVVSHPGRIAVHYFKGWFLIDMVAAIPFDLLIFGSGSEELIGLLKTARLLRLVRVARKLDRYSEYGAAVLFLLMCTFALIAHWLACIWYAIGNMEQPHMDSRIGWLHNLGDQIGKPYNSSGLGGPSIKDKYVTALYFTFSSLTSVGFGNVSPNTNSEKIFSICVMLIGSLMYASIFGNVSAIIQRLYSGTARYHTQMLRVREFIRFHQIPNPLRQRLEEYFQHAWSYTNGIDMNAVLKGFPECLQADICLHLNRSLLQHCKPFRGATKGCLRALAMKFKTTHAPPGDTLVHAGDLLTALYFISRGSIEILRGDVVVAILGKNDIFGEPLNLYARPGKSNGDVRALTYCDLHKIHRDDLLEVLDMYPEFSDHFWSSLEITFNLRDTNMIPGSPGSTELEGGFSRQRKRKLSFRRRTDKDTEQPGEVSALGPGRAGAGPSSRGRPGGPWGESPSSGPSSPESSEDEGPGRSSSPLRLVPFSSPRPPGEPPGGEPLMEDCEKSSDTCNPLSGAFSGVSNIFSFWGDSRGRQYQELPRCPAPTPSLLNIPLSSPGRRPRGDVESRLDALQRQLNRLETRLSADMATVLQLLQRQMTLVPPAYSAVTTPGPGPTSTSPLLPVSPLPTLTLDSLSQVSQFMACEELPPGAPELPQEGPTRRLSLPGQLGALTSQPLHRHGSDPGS
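Further: peak tail current of the secondary pulse compared with the same well before compound.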

Row | SMILES | hERG current change (%, negative = inhibition) at 10uM [%]
1 | COCCSc1ccccc1C(=O)Nc1ccccc1C(C)C | 3.89
2 | CCOC(=O)C1CCN(c2ccc([N+](=O)[O-])c(C(C)=O)c2)CC1 | -11.8
3 | CCOC(=O)C1CCN(C(=O)/C(=C/c2ccccc2)NC(=O)c2ccccc2)CC1 | -30
4 | COc1ccc(CC(=O)NCC2CCCN(Cc3ccc(SC)cc3)C2)cc1 (stereo not drawn) | -67.5
5 | Cc1cc(Cl)c(OCCCCN2CCOCC2)c(Br)c1 | -30.2
6 | CC(=O)c1cccc(NC(=O)c2ccc3c(c2)C(=O)N(Cc2cccnc2)C3=O)c1 | -9.85
7 | Cc1ccc(C(=O)N/C(=C/c2cccs2)C(=O)N2CCCCCC2)cc1 | -46
8 | C=CCn1c(SCC(=O)N2CCOCC2)nc2sc3c(c2c1=O)CCCC3 | -53.9
9 | OC1COC(OCC2OC(OCc3ccccc3)C(O)C(O)C2O)C(O)C1O (stereo not drawn) | -11.1
10 | Cc1ccc(C)c(OC(C)C(=O)Nc2nccs2)c1 (stereo not drawn) | 3.8
11 | COC(=O)c1ccc(Cn2c(CN3CCOCC3)nc3ccccc3c2=O)o1 | -5.56
12 | O=C(CCN1C(=O)c2ccccc2C1=O)NNC(=O)c1ccc(Cl)cc1Cl | 6.82
13 | O=c1[nH]n(-c2ccc([N+](=O)[O-])cc2)c(=O)c2ccccc12 | 5.47
14 | O=C(C1COc2ccccc2O1)N1CCN(c2ccccc2Cl)CC1 (stereo not drawn) | 1.69
15 | COc1cccc(-c2ccc(SCC(=O)NCCc3ccccc3)nn2)c1 | -41.7
16 | Cc1cc(NS(=O)(=O)c2ccc(NC(=O)c3ccc(Cl)cc3Cl)cc2)no1 | 24.4
17 | CC1(c2ccc(OC(F)F)cc2)NC(=O)N(CC(=O)Nc2cccc(F)c2)C1=O (stereo not drawn) | 2.79
18 | Cc1ccc2[nH]c(=O)c(CC(=O)O)c(-c3ccccc3)c2c1 | 17.7
19 | CCOC(=O)C(CC)Sc1nc2c(c(=O)[nH]c(=O)n2C)n1CCc1ccccc1 (stereo not drawn) | -67.8
20 | CCOc1ccc(C(=O)NCCN2CCCCC2)c(OCC)c1 | -23.1
21 | Cc1onc(-c2ccccc2Cl)c1C(=O)Oc1cc(N)n(S(=O)(=O)c2ccc(F)cc2)n1 | -3.48
22 | CCOC(=O)C1=C(N)OC(CCl)=C(C#N)C1c1ccsc1 (stereo not drawn) | 8.35
23 | Cc1ccc(C2(O)CN(c3ccccc3C)C3=[N+]2CCS3)cc1.[Br-] (stereo not drawn) | -28.1

Row | SMILES | hERG current change (%, negative = inhibition) at 10uM [%]
24 | FC(F)(F)c1ccc2c(c1)ncn2C1CCN(Cc2nnnn2C2CCCCC2)CC1 | -59.6
25 | C#CCOCCOCCOCCNc1nc(N2CCN(C(=O)[C@H]([C@@H](C)CC)n3cc([C@@H](N)Cc4ccc(O)cc4)nn3)CC2)nc(N2CCN(C(=O)[C@H](Cc3cc4ccccc4[nH]3)n3cc([C@@H](N)C(C)CC)nn3)CC2)n1.Cl (stereo partly drawn) | 3.33
26 | O=C(Nc1ccccc1N1CCCC1)c1cccnc1 | -0.385
27 | COc1ccc(CCNC(=O)c2c[nH]c3ccccc3c2=O)cc1OC | -1.95
28 | Br.CCCCn1c(=N)n(CC(=O)c2ccc([N+](=O)[O-])cc2)c2ccccc21 | -71.7
29 | Cc1c(C)n(CC(O)CNCCO)c2ccccc12.O=C(O)C(=O)O (stereo not drawn) | 5.33
30 | Cn1cccc1CC(=O)NNC(=O)Nc1ccccc1F | 7.76
31 | CCN1CCN(c2ccc(S(=O)(=O)N3CCOCC3)cc2NC(=O)/C=C/c2ccc(OC)cc2OC)CC1 | -17.2
32 | Cc1cc(C)n(CCN(C)C(=O)CCc2nnc(CCC3CCCCC3)o2)n1 | -4.29
33 | Cc1ccc(S(=O)(=O)N(C)C)cc1NC(=O)C1CCCCC1 | -1.12
34 | CCO[C@H]1OC(C(=O)O)=C[C@@H](c2cn(C(C)=O)c3ccccc23)[C@@H]1CCCO | 18.2
35 | COC(=O)c1cccc(Nc2cc(C)nc(-c3ccccc3O)n2)c1 | 10.2
36 | Oc1c(C=NCc2ccncc2)sc2ccccc12 | -38.4
37 | COCCNc1c2c(nc3c(-c4ccccc4)c(C)nn13)CCC2 | 2.2
38 | COc1ccc(N=C2NC(=O)CS2)c([N+](=O)[O-])c1 | 11.4
39 | C=CCC1(N(C(C)=O)c2ccccc2)CCCCC1 | 5.28
40 | COc1ccc(NC(=O)CNC(=O)C2CCCCC2)cc1 | 18.1
41 | Cl.OC(c1cccc(Cl)c1)(c1cccc(Cl)c1)C1CN2CCC1CC2 (stereo not drawn) | -81.8
42 | Cc1nc(NC(=O)CSc2nnc3ccccn23)c(Cl)cc1Cl | -3.58
43 | COc1ccccc1N1CCN(C(=O)c2cn(Cc3ccccc3)nc2-c2cccnc2)CC1 | -8.12
44 | CCOC(=O)c1c(CN2CCC(C)CC2)oc2ccc(OC)cc12 | -51.2
45 | Cc1ccc(SCC(=O)OCC(=O)NC2CCCCCCC2)cc1 | -4.33
46 | O=C(COc1ccc(Cl)cc1)N1CCN(c2ccc([N+](=O)[O-])c(N3CCOCC3)c2)CC1 | -71.5

Row | SMILES | hERG current change (%, negative = inhibition) at 10uM [%]
47 | COc1ccccc1N(C)S(=O)(=O)c1ccc(C(=O)NCC2CCCCC2)cc1 | -3.05
48 | O=C(CCN1CCOCC1)Nc1c(-c2ccccc2)c2cc(Br)ccc2[nH]c1=O | -11.9
49 | CC[n+]1c(C)n(-c2ccccc2)c2ccc(NC(C)=O)cc21.[I-] | 11
50 | O=S(=O)(Nc1nc(-c2ccccc2)cs1)c1cc(Cl)ccc1Cl | 18.3
51 | COc1ccc(S(=O)(=O)N2CCCC2CNC(=O)C(=O)NCc2ccc(C)cc2)cc1 (stereo not drawn) | -29.6
52 | O=[n+]1c2c(n([O-])c3cc(Br)ccc31)CCC2 | -2.98
53 | CC(=O)N1CCc2c(sc(NC(=O)CCS(=O)(=O)c3ccccc3)c2C(N)=O)C1 | 5.3
54 | CCCN1C(=O)/C(=c2\s/c(=C3\C=Cc4ccccc4N3CC)c(=O)n2-c2ccccc2)SC1=S | 8.95
55 | COc1ccc(NC(=O)C2CCCN2S(=O)(=O)c2ccc3c(c2)CCC(=O)N3)cc1Cl (stereo not drawn) | -27.8
56 | COCCn1c(SCC(=O)Nc2ccccc2OC)nc2ccccc2c1=O | -40.1
57 | COc1ccc(/C=N/Nc2ccccn2)c(OC)c1OC | 3.27
58 | CCOc1ccc(-c2c(C)n([O-])c3c([n+]2=O)CCCC3)cc1 | -1.2
59 | CCCNS(=O)(=O)c1ccc(CCC(=O)N2CCN(CC)CC2)cc1 | -1.72
60 | COc1ccc(-n2cnnc2SCC(=O)c2cc(C)n(Cc3cccs3)c2C)cc1 | -73.5
61 | COc1cc2c(cc1OC)C(c1cc(OC)c(OC)cc1[N+](=O)[O-])N(C(C)=O)CC2 (stereo not drawn) | 26
62 | COc1ccc(NN=Nc2ccc([N+](=O)[O-])cc2)cc1 | 19.1
63 | Cc1ccc(Cn2nnc3c(=O)[nH]c(C4CCN(C(=O)c5cccs5)CC4)nc32)cc1 | -33
64 | Cc1ccc(-n2cccn2)c(CN2CCCC(CNC(=O)c3ccc(F)cc3)C2)c1 (stereo not drawn) | -75.5
65 | O=C(CS(=O)(=O)c1cn(CC(=O)N2CCOCC2)c2ccccc12)Nc1ccccc1 | 8.09
66 | CC(C)CC(C(=O)NCc1ccccn1)N1C(=O)c2ccccc2C1=O (stereo not drawn) | -1.75
67 | CC1CC(C)(C)NC(=S)N1CC(=O)NCc1ccc(F)cc1 (stereo not drawn) | 0.792
68 | COc1ccc(OCC(O)CN2CCCCCC2)cc1 (stereo not drawn) | 9.18
69 | O=C(Nc1cccnc1)C1(c2ccccc2)CCCC1 | 4.11

Row | SMILES | hERG current change (%, negative = inhibition) at 10uM [%]
70 | O=C(NCCN1CCc2ccccc2C1)Nc1ccc([N+](=O)[O-])cc1 | -70.1
71 | O=C(/C=C/c1cccs1)N1CCCC1 | 33.1
72 | COc1ccc(N2C(=NC(=O)C3CCCO3)SC3CS(=O)(=O)CC32)cc1 (stereo not drawn) | 5.78
73 | CC(NC(=O)C1CCCN(C(=O)c2ccc(Cl)cc2)C1)c1cccc(C(F)(F)F)c1 (stereo not drawn) | -51.2
74 | Cc1nnc(C)c2c(C)n(C(C)c3ccccc3)c(C)c12 (stereo not drawn) | -20.7
75 | Br.CCCCCCn1c2c(c(=N)c3c1CCC3)CCC2 | -76.5
76 | Cc1ccc(C(C)C)c(O)c1 | 19.7
77 | O=C(Nc1ccc(S(=O)(=O)Nc2nccs2)cc1)c1cc(-c2ccncc2)nc2ccccc12 | 10.1
78 | CCOC(=O)CC(=O)CSc1nc2sc(C)cc2c(=O)n1Cc1ccco1 | -51.5
79 | COc1cccc(O)c1CN1CCC(C(=O)Nc2ccc(-c3cccc(C)c3)cc2)CC1 | -11.2
80 | Cl.OC(COCc1cccs1)CN1CCCCCC1 (stereo not drawn) | -21.9
81 | CCCN1CCC(=O)N([C@H](CSc2ccc(OC)cc2)Cc2ccccc2)CC1 | -70.5
82 | OC(c1ccccc1)(c1ccc(Cl)cc1)C1CN2CCC1CC2 (stereo not drawn) | -56
83 | CN1CCN(c2nc3c(c(=O)n(C)c(=O)n3C)n2Cc2cccc3ccccc23)CC1 | -5.1
84 | CCN(CC)S(=O)(=O)c1cccc(C(=O)Nc2ccccc2)c1 | -28
85 | Cn1cc(-c2ccccc2C(=O)O)c(=O)c2cc(Cl)ccc21 | 20.9
86 | CC(C)CCN1C(=O)c2ccccc2C1C(=O)NCc1cccnc1 (stereo not drawn) | -16.1
87 | O=[N+]([O-])c1ccc(N/N=C/c2cccc(O)c2O)c(S(=O)(=O)N2CCOCC2)c1 | -5.8
88 | Cc1ccccc1-n1ncc2c1CC(C)(C)CC2NC(=O)CN1CCCC1=O (stereo not drawn) | 9.7
89 | CCC(=O)Nc1ccc(N2CCOCC2)c(S(=O)(=O)Nc2ccc(Cl)cc2)c1 | -25.2
90 | Cc1ccc(Nc2nc(N)nc(CN3CCN(c4ccccc4F)CC3)n2)cc1 | -67.4
